In PubChem BioAssay AID1159580 (chemical genetic matrix, 2015):
Among all 5,500 compounds or so, about 2,000 (36%) were called active. Not shown: some 18% with an inconclusive outcome. Cut-off read from the data, not from the text of the source: active = normalized growth mostly below about 0.91 (no sharp cut-off); inconclusive = no clear call, values can overlap the other calls; inactive = mostly above about 0.92. This is one part of the list.

Test: chemical genetic growth profiling, strain panel (AID 1159580);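 note: tested at 20 µM; growth read once vehicle control cultures reached saturation at 30 °C; 1 = growth at the plate median or of vehicle wells; lower values mean less growth of the strain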
Settings: growth OD
[1] = S. cerevisiae deletion strains, locus YHR030C, strain SLT2, hits give low values

Measured: normalized growth

Cc1cc(C(F)(F)F)c(C#N)c(=O)[nH]1
inactive: S. cerevisiae deletion strains, locus YAL013W, strain DEP1, hits give low values 1.02 | S. cerevisiae deletion strains, locus YBR229C, strain ROT2, hits give low values 1 | S. cerevisiae deletion strains, locus YCL061C, strain MRC1, hits give low values 1 | S. cerevisiae deletion strains, locus YDL101C, strain DUN1, hits give low values 0.995 | S. cerevisiae deletion strains, locus YDL134C, strain PPH21, hits give low values 1.01 | S. cerevisiae deletion strains, locus YDR150W, strain NUM1, hits give low values 0.982 | S. cerevisiae deletion strains, locus YEL061C, strain CIN8, hits give low values 1 | S. cerevisiae deletion strains, locus YGR078C, strain PAC10, hits give low values 1 | [1] 1.01 | S. cerevisiae deletion strains, locus YHR087W, strain rtc3, hits give low values 1 | S. cerevisiae deletion strains, locus YJL187C, strain SWE1, hits give low values 1 | S. cerevisiae deletion strains, locus YJR043C, strain POL32, hits give low values 0.997 | S. cerevisiae deletion strains, locus YJR075W, strain HOC1, hits give low values 1.03 | S. cerevisiae deletion strains, locus YKL190W, strain CNB1, hits give low values 1.01 | S. cerevisiae deletion strains, locus YLR039C, strain RIC1, hits give low values 1.04 | S. cerevisiae deletion strains, locus YLR058C, strain SHM2 (second series), hits give low values 1 | S. cerevisiae deletion strains, locus YLR085C, strain ARP6, hits give low values 1.03 | S. cerevisiae deletion strains, locus YLR262C, strain YPT6, hits give low values 1.03 | S. cerevisiae deletion strains, locus YML094W, strain GIM5, hits give low values 0.997 | S. cerevisiae deletion strains, locus YMR219W, strain ESC1, hits give low values 1.01 | S. cerevisiae deletion strains, locus YMR263W, strain SAP30, hits give low values 0.963 | S. cerevisiae deletion strains, locus YNL128W, strain TEP1, hits give low values 1.02 | S. cerevisiae deletion strains, locus YNL153C, strain GIM3, hits give low values 1 | S. cerevisiae deletion strains, locus YNL298W, strain CLA4 (second series), hits give low values 1.02 | S. cerevisiae deletion strains, locus YNL322C, strain KRE1, hits give low values 1 | S. cerevisiae deletion strains, locus YNR030W, strain Alg12, hits give low values 1.02 | S. cerevisiae deletion strains, locus YOL006C, strain TOP1, hits give low values 1.06 | S. cerevisiae deletion strains, locus YPL055C, strain LGE1, hits give low values 1.02 | S. cerevisiae deletion strains, locus YPL241C, strain CIN2, hits give low values 0.941 | S. cerevisiae deletion strains, locus YPR135W, strain CTF4, hits give low values 1.06 | S. cerevisiae strains, strain wild type, hits give low values 1.02

O=C1CCc2ccc(OCCCCN3CCN(c4cccc(Cl)c4Cl)CC3)cc2N1
inactive: [1] 1.03 | S. cerevisiae deletion strains, locus YHR079C, strain IRE1, hits give low values 0.961 | S. cerevisiae deletion strains, locus YJL095W, strain BCK1, hits give low values 0.955 | S. cerevisiae deletion strains, locus YJR066W, strain TOR1, hits give low values 0.927 | S. cerevisiae deletion strains, locus YLR113W, strain HOG1, hits give low values 0.959 | S. cerevisiae deletion strains, locus YNL183C, strain NPR1, hits give low values 0.894 | S. cerevisiae deletion strains, locus YOR231W, strain MKK1, hits give low values 0.97 | S. cerevisiae deletion strains, locus YPL256C, strain CLN2, hits give low values 0.975
